Measured values: ChEMBL document CHEMBL3433997, “St. Jude Leishmania screening dataset” (2016)

Legend:
Type in all cases: functional
[1] = biological target: Solute carrier family 2, facilitated glucose transporter member 1 (Homo sapiens) (UniProt P11166); assay: ST_JUDE_LEISH: Cytotoxicity at 2uM final concentration against transgenic Leishmania Mexicana promastigotes LmGLUT1 that are glucose transport deficient and complemented with the human glucose transporter GLUT1. Activity is measured by DNA content using SYBR green in vitro
Chain of Solute carrier family 2, facilitated glucose transporter member 1 (Homo sapiens) (P11166 whole entry): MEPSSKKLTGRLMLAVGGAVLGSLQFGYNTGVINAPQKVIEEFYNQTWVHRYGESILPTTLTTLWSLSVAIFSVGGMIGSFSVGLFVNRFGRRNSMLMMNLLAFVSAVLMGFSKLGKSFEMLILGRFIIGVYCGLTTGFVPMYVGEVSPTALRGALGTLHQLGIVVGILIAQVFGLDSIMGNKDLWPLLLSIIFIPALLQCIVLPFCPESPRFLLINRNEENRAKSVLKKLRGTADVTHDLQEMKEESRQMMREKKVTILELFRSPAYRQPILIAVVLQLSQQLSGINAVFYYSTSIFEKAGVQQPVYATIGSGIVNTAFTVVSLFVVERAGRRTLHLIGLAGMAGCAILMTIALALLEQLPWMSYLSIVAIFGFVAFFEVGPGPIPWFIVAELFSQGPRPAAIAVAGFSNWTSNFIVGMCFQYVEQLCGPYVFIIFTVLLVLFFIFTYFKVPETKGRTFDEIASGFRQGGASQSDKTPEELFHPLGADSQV

[2] = biological target: Hexose transporter 1 (Plasmodium falciparum) (UniProt O97467); assay: ST_JUDE_LEISH: Cytotoxicity at 2uM final concentration against transgenic Leishmania Mexicana promastigotes LmPfHT that are glucose transport deficient and complemented with the Plasmodium falciparum hexose transporter. Activity is measured by DNA content using SYBR green in vitro
[3] = biological target: Glucose transporter (Leishmania mexicana) (UniProt O61059); assay: ST_JUDE_LEISH: Cytotoxicity at 2uM final concentration against transgenic Leishmania Mexicana promastigotes LmGT2 that are glucose transport deficient and complemented with the L. Mexicana glucose transporter 2. Activity is measured by DNA content using SYBR green in vitro

| Compound | inhibition [1] [%] | inhibition [2] [%] | inhibition [3] [%] |
| --- | --- | --- | --- |
| Cn1nccc1C(=O)NCCNCc1ccc(-c2cccc(-c3nc4cc(C(F)(F)F)ccc4[nH]3)c2)cc1 | 0.63 | 1.93 | 2.51 |
| Cc1ccc(-c2nnc(Nc3ccc(C(=O)N4CCCCC4)cc3)c3ccccc23)cc1S(=O)(=O)NCC1CCCO1 (stereo not given) | 4.15 | 21.1 | 3.22 |
| CC(C)c1ccc(Cn2cc(-c3ccncc3)c3cc(OCc4ccccc4)ccc32)cc1 | 0.76 | 0.58 | 2.49 |
| CC(C)C[C@@H](C(=O)N[C@@H](CCCCNC(=O)OCc1ccccc1)C(=O)Nc1nccs1)[C@H](C)N(O)C=O | 3.19 | 3.38 | 0.49 |
| CC(C)C[C@@H](/C=N/N1CCOC1=O)NC(=O)[C@H](CC(C)C)NC(=O)c1ccc(OCCN2CCOCC2)cc1 | 1.39 | 6.46 | 3.93 |
| CCCCCCCc1c(C)nc2cc(OC)ccc2c1O | 7.36 | 9.59 | 7.02 |
| CC(=O)NCC(=O)NC1=NC(=N)N(OCc2ccc3ccccc3c2)C(C)(C)N1 | 2.26 | 1.66 | 0.35 |
| c1cc(Nc2nc(-c3ccc(-c4csc(Nc5ccncc5)n4)cc3)cs2)ccn1 | -1.93 | -1.56 | -1.05 |
| COc1cccc(Nc2nnc(SCC(=O)NNC(=O)c3ccccn3)s2)c1 | 0.56 | 2.27 | -1.42 |
| CCc1ccc2nc(-c3ccc(F)cc3)nc(SCC(=O)Nc3sc(C)c(C)c3C#N)c2c1 | 5.67 | 7.28 | 5.07 |
| CC(NC(=O)c1ccc(O)c(-c2ccc(Cl)c(Cl)c2)c1)C(=O)NCCN1CCCC1 (stereo not given) | 7.43 | 6.16 | 4.25 |
| CN1CCN(Cc2cccc(-c3ccc4c(Nc5ccc(F)cc5Cl)ccnc4c3)c2)CC1 | 4.11 | 6.5 | 3.82 |
| O=C(Nc1ccc(-c2nc3ccccc3[nH]2)cc1)c1ccc(S(=O)(=O)N2CCCCCC2)cc1 | 1.06 | 2.45 | 1.91 |
| Cc1cc(C(=O)CSc2nc3ccccc3n2-c2ccccc2)c(C)n1C1CCS(=O)(=O)C1 (stereo not given) | 0.82 | -1.32 | 0.44 |
| O=C(Nc1cccc(Oc2ccccc2)c1)N[C@H]1CCN(Cc2ccc(OCCCN3CCCCC3)cc2)C1 | 3.58 | 5.18 | 6.98 |
| COc1ccc(CCNc2ccnc3cc(Cl)ccc23)cc1OC | 2.61 | 2.36 | 0.21 |
| COc1cc(NCCCNC(=O)c2cc3c(Cl)cc(Cl)cc3[nH]2)nc2ccccc12 | 2.04 | 6.51 | 0.77 |
| COc1cccc(-c2cccc(NC(=O)C3CCN(Cc4ccc(O)cc4)CC3)c2)c1 | 0.86 | 0.59 | -5.2 |
| Cc1nc(C)c(-c2ccc(Sc3ccc(Cl)cc3)cc2)c(O)c1Br | -2.06 | -1.57 | -1.9 |
| Cc1ccc([N+](=O)[O-])cc1NC(=O)N(CC(O)c1ccccc1)C1CCCCC1 (stereo not given) | 1.93 | 2.61 | 2.38 |
| CN1CCN(CC(=O)Nc2ccc(-c3csc(-c4nc5ccccc5[nH]4)c3)cc2)CC1 | -0.59 | 0.35 | -2.28 |
| CC(C)N1CCN(C(=O)c2ccc(CNCCCN3CCN(c4cccc(Cl)c4Cl)CC3)o2)CC1 | -2.44 | -1.41 | -1.3 |
| CCN(CC)CCN(Cc1ccc(-c2ccc(C(F)(F)F)cc2)cc1)C(=O)Cn1c(/C=C/c2ccco2)nc(=O)c2ccccc21 | -0.7 | -0.97 | -1.26 |
| N#Cc1ccccc1S(=O)(=O)N1CCCC(CNC(=O)[C@H](CC2CCCCC2)NC(=O)c2cc3ccccc3s2)C1 (stereo not given in full) | 1.08 | 2.15 | 0.55 |
| O=C(NC1CC1)c1ccc(Nc2nccc(-c3c(-c4cccc(NC(=O)c5c(F)cccc5F)c4)nn4ccccc34)n2)cc1 | 7.45 | 8.87 | 3.41 |

| Compound | inhibition [1] [%] | inhibition [2] [%] | inhibition [3] [%] |
| --- | --- | --- | --- |
| Fc1ccccc1C=NN=c1cc[nH]c2ccccc12 | 4.61 | 4.39 | 4.15 |
| O=C(NCc1ccccc1)Nc1ccc(-c2cccc(-c3nc4cc(C(F)(F)F)ccc4[nH]3)c2)cc1 | -0.99 | -0.18 | -1.23 |
| CC(C)c1ccc(CN2CCC(CNC(=O)c3cc(-c4ccccc4F)cs3)C2)cc1 (stereo not given) | 4.5 | 4.88 | 8.4 |
| CN(c1ccc2c(c1)nc(NC(=O)C1(c3cc(F)ccc3F)CC1)n2C)c1ccnc(Nc2cccc(CS(C)(=O)=O)c2)n1 | -0.91 | 0.33 | -1.29 |
| COc1ccc(CCNC(=O)c2ccc(-n3cc(NC(=O)c4cccnc4)cn3)cc2)cc1OC | 3.78 | 3.85 | 3.79 |
| N#Cc1ccc(C(=O)Nc2cccc(-c3ccc(CN4CCCC4)cc3)c2)cc1 | 11.4 | 9.72 | 9.04 |
| O=C(Nc1cccc(F)c1)c1ccc(C(=O)NC2CCN(CC3CCCCC3)CC2)cc1 | 1.87 | 5.33 | 1.84 |
| Nc1c(Cl)cc(C(O)CNCCCCCCOCCc2ccc(CO)s2)cc1Cl (stereo not given) | 2.77 | 1.49 | 2.21 |
| Fc1ccc2[nH]c(-c3ccc(-c4ccc(CN5CCCCC5)cc4)cc3)nc2c1 | 8.66 | 7.06 | 5.34 |
| Cn1ccnc1CCC(=O)Nc1ccc(Cl)cc1C(=O)Nc1ccc(Cl)cc1 | 2.75 | 1.39 | 2.79 |
| Cc1ccc(Cn2ncc(N3CC(C)NC(C)C3)c(Cl)c2=O)cc1NC(=O)Nc1ccc(-c2ccccc2)cc1 (stereo not given) | 14.6 | 13.9 | 13.6 |
| O=C(NC1CC1)c1ccc(N2CCN(Cc3ccc(Cl)cc3)CC2)nc1 | 0.06 | -0.23 | -0.4 |
| CCCCN1CCN(CCCNc2c3ccccc3nc3ccccc23)CC1 | 68 | 80 | 55.3 |
| CCCCCCCCn1ccc(=N)cc1 | 4.46 | 3.06 | 0.3 |
| CC(=O)c1ccc(Nc2c(C(N)=O)cnc3cc(-c4c(C)noc4C)ccc23)cc1 | 8.14 | 6.39 | 5.76 |
| Cn1cccc1C(=O)NCC(CCNc1cc(=O)c2ccccc2[nH]1)NCc1cc(Br)cc(Br)c1 (stereo not given) | 0.88 | 2.6 | 1.58 |
| Cc1cc(F)ccc1Nc1nc(N(C)c2ccccc2)c2cc(OCCCN(C)C)ccc2n1 | 2.53 | 3.15 | 4.25 |
| Cc1cccc2nc(-c3ccc(-c4ccc(CN5CCCC5CN)cc4)cc3)[nH]c12 (stereo not given) | 6.95 | 6.96 | 4.26 |
| Cn1ccnc1S(=O)(=O)CCNCc1ccc(-c2ccc3ncnc(Nc4ccc(OCc5cccc(F)c5)c(Cl)c4)c3c2)o1 | 3.08 | 6.11 | 0.71 |
| CN1CCCc2ccc(NC(=O)c3cc(-c4ccc(Cl)cc4)cs3)cc2C1 | 1.97 | 4.89 | 1.2 |
| COc1cc2nc(N3CCC(CNC(=O)c4ccc(C(C)=O)cc4)CC3)nc(N)c2cc1OC | 2.39 | 2.18 | 3.9 |
| O=C(NCc1cccc(F)c1)Nc1ccc(-c2cccc(-c3nc4cc(F)ccc4[nH]3)c2)cc1 | 1.98 | 1.08 | 6.08 |
| Cc1ccc2c(c1)nc(N)n2C[C@H](O)c1ccccc1 | 1.01 | 1.37 | 1.1 |
| CC(C)OC(=O)c1cccnc1SCC(=O)Nc1ccc(C(F)(F)F)cc1Cl | 1.58 | 1.68 | 3.79 |
| CC[C@H](C)CNC(=O)c1cccc(-c2cccc(CNCC3CNCCCO3)c2)n1 (stereo not given in full) | -0.08 | -0.61 | -0.09 |
